CBX7 inh – CBX7 chromodomain binding inhibitors, primary screen, biochemical, AlphaScreen; Chromobox protein homolog 7 (Homo sapiens), O95931; AlphaScreen His6-CBX7 / biotin-H3K27me3 peptide binding; stronger effect = lower value; normalised signal (fraction of DMSO) (no concentration beside the values); 66,000 compounds, 1.1% hits; in the data active = normalised signal below about 0.5
Target sequence (O95931 whole entry, looked up): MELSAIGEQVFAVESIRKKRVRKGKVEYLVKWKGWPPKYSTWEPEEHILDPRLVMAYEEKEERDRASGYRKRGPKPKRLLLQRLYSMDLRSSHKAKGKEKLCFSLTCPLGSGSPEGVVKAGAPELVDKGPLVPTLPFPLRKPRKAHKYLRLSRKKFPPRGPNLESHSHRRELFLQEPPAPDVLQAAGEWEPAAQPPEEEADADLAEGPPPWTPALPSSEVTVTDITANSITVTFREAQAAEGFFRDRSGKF
* hit, by the source's call. The full list was thinned out, with hits kept by preference.

SMILES | CBX7 inh
O=C(CSc1nnc(-c2cccnc2)o1)Nc1ccc(Br)cc1 | 1.02
O=C(NCCN1CCCC1)c1ccc2c(c1)N(Cc1ccc(Cl)cc1)C(=O)c1ccccc1S2(=O)=O | 0.901
Cc1nn(CC(O)Cn2c(C)c(C)c3ccccc32)c(C)c1Br (stereo unspecified) | 0.436*
COc1ccccc1-n1cnc2cc(NCc3ccc(N(C)C)cc3)ccc21 | 0.241*
CCOC(=O)c1c(NC(=O)COc2ccccc2Br)sc2c1CCCC2 | 1.14
Cc1cc2c(cc1C)NC(c1ccc(Cl)c(Cl)c1)C1=C(CC(C)(C)CC1=O)N2 (stereo unspecified) | 1.06
COc1ccc(OCCCCCCc2c(C)n[nH]c2C)cc1 | 0.433*
COc1ccccc1NC(=O)C(Cc1ccccc1)NS(=O)(=O)c1ccc2c(c1)CCC(=O)N2 (stereo unspecified) | 0.917
COc1ccc(CN2C(=O)c3cccnc3C2Nc2cc(Cl)c(OC)cc2OC)cc1 (stereo unspecified) | 0.0728*
Cc1ccn2c(NC(=O)C3CCCCC3)c(-c3ccc(F)cc3)nc2c1 | 1.03
CC(C)c1ccc(CNc2ccc3c(c2)ncn3C)cc1 | 0.833
c1ccc2[nH]c(-c3c[nH]c4ccccc34)nc2c1 | 0.86
CCOc1ccc(CCNC(=O)CCCc2cn(C)c3ccccc23)cc1OCC | 1.01
N#Cc1c(Nc2ccccc2)ccnc1Oc1ccccc1 | 0.861
Cc1ccc(-c2noc(CCC(=O)Nc3cccc(C)n3)n2)cc1 | 0.847
COc1ccc(CNc2ccc3c(c2)ncn3C)c(OC)c1 | 0.962
CCOc1ccc(C2CC(=O)N2C2(C(=O)Nc3ccc(C)cc3)CCCCC2)cc1OC (stereo unspecified) | 0.971
O=C(CC1Oc2ccccc2NC1=O)NCCCN1CCN(c2ccccc2F)CC1 (stereo unspecified) | 1.23
CC1CCCCN1S(=O)(=O)c1ccc(C(=O)Nc2nc(-c3ccncc3)cs2)cc1 (stereo unspecified) | 1.04
CC1CCCN(S(=O)(=O)c2ccc(C(=O)Nc3nc(-c4ccccn4)cs3)cc2)C1 (stereo unspecified) | 0.221*
Ic1ccc(-c2csc(Nc3ccc4ccccc4c3)n2)cc1 | 0.877
Cc1ccc(OCC(O)Cn2cnc3cc(C)c(C)cc32)cc1 (stereo unspecified) | 0.0722*
Cc1ccc(-c2[nH]c(-c3c[nH]c4ccccc34)nc2-c2ccccc2)cc1 | 0.377*
Brc1cccc(-c2nc3ccccn3c2Nc2ccc3c(c2)OCCO3)c1 | 0.438*
COc1ccc(C2C(C(=O)Nc3ccc(C)c(F)c3)c3cc(OC)c(OC)cc3C(=O)N2C)cc1 (stereo unspecified) | 0.95
SMILES | CBX7 inh
O=C(CN1N=C(c2ccc(Cl)cc2)CCC1=O)N1CCOCC1 | 1.02
Cc1cc2ncn(CC(O)COc3ccc(C(=O)O)cc3)c2cc1C (stereo unspecified) | 1.05
Cn1cnc2cc(NCc3ccc(Br)cc3)ccc21 | 0.912
CC1(C)CC(=O)c2cc(C(=O)Nc3ccc(Br)cn3)c(=O)n(-c3ccccc3)c2C1 | 1.02
CCN(CC)CC(O)Cn1c(C)c(C)c2ccccc21 (stereo unspecified) | 0.969
Cc1nnc(Sc2cc(C(=O)NCCN(C)CCc3ccccc3)c3ccccc3n2)s1 | 0.929
COc1ccc(NC(=O)c2c(NCc3cccs3)sc3c2CCC3)cc1 | 0.567
CCCCOc1ccc(-c2nc3ccccc3c(C(=O)O)c2C)cc1 | 1.03
Cc1ccc(OCc2nnc(SCC(=O)Nc3ccccc3C(C)C)o2)cc1 | 1.08
Cc1ccc(-c2nc(-c3ccc(F)cc3)[nH]c2-c2ccccc2)cc1C | 0.958
COc1ccccc1-n1cnc2cc(Nc3nnc(C)c4ccccc34)ccc21 | 1.02
COC(=O)c1c[nH]n2c(NC3CCCC3)c(-c3ccc(C)cc3)nc12 | 0.503
C=CCNC(=O)Cc1c(C)n(C(=O)c2ccc(Cl)cc2)c2ccc(OC)cc12 | 0.996
CCOc1ccc2c(c1)c(=O)c(S(=O)(=O)c1ccccc1)cn2CC(=O)Nc1ccc(F)cc1 | 1.03
CC(C(=O)NCCN1CCCC1)n1ncc2ccccc21 (stereo unspecified) | 1.1
CC(C)(C)n1cnc2cc(NCc3ccc(Br)cc3)ccc21 | 0.779
CCCNC(=O)Cn1cnc2sc(C(=O)N3CCC(Cc4ccccc4)CC3)c(C)c2c1=O | 1.03
CCCCn1c(=N)n(CC(O)COc2cccc(C)c2)c2ccccc21 (stereo unspecified) | 0.652
CCOc1ccc(-n2ccnc2SCC(=O)Nc2cccc(OC)c2)cc1 | 0.638
COc1ccc(NC(=O)c2c(NCc3cccnc3)sc3c2CCCC3)c(OC)c1 | 0.307*
COc1ccc(C(=O)c2cn(Cc3ccc(F)cc3)c3ccccc3c2=O)cc1 | 0.74
O=C(CSc1nnc(CNC(=O)c2c(F)cccc2Cl)o1)Nc1ccccc1 | 0.91
C1=C(c2ccccc2)CCN(c2nc3cccnc3s2)C1 | 1.12
COc1cc(C(=O)Nc2nc(-c3ccccn3)cs2)cc(OC)c1OC | 0*
CCC1Oc2ccc(Cl)cc2N(CC(=O)NC2CCCCCC2)C1=O (stereo unspecified) | 1.59
SMILES | CBX7 inh
O=C(Nc1ccc2c(c1)OCO2)[C@H](Cc1ccccc1)N1Cc2ccccc2C1=O | 0.417*
COc1ccc(Cl)cc1NC(=O)CSc1nccn1C | 1.01
O=C(O)c1c[nH]c2ccc(S(=O)(=O)N3CCCCC3c3cccnc3)cc2c1=O (stereo unspecified) | 0.4*
CN(C1CCCCC1)S(=O)(=O)c1ccc(C(=O)Nc2ccc(-c3nc4ccccc4[nH]3)cc2)cc1 | 1
COc1ccc2nc(N3CCC(C(=O)NCc4ccc(C)cc4)CC3)sc2c1 | 1.08
CCCCN(C)S(=O)(=O)c1ccc(C(=O)Nc2c(C(=O)OCC)oc3ccccc23)cc1 | 1.13
CC(C)(C)c1ccc2c(c1)N(CC(=O)NCCc1ccccc1)C(=O)CO2 | 0.407*
CC1CCCCN1S(=O)(=O)c1ccc(C(=O)Nc2nc(-c3ccccn3)cs2)cc1 (stereo unspecified) | 0.193*
COc1ccc(Cl)cc1NC1c2ccccc2C(=O)N1Cc1ccccc1 (stereo unspecified) | 0.525
O=C1c2cccnc2C(Nc2ccc(F)cc2)N1Cc1ccc(F)cc1 (stereo unspecified) | 0.838
Cc1cc(N2CCOCC2)nc2ccc(NC(=O)CCC(=O)Nc3ccccc3F)cc12 | 0.967
Cc1ccc(NC(=O)CCc2nnc3ccc(NCc4ccc(F)cc4)nn23)cc1 | 1
Fc1ccc(-c2nnc3ccc(N4CCOCC4)nn23)cc1 | 0.924
O=C(CSc1nnnn1-c1ccc(Cl)cc1)Nc1ccccc1Cl | 0.857
Cc1sc2nc(Cc3ccccc3)nc(N3CCCC3)c2c1C | 0.757
Cc1ccc(Nc2nc(-c3ccccc3F)nc3ccccc23)cc1F | 0.886
CCOCCCNC(=O)c1cc(Nc2ccc(C)c(C)c2)nc2ccccc12 | 1.09
CCOc1ccc(-c2cc(C(=O)NC3CCC(C)CC3)c3ccccc3n2)cc1 (stereo unspecified) | 0.953
CCOC(CNC(=O)c1ccc2c(c1)nc(C)n2-c1cc(C)cc(C)c1)OCC | 1.23
CCC(=C(c1ccc(OC)cc1)c1ccc(OC)cc1)c1cn(CCCN(C)C)c2ccccc12 | 0.273*
CC(=O)NC(CCS(C)(=O)=O)C(=O)Nc1ccc(F)cc1F (stereo unspecified) | 1.02
O=C(CCNS(=O)(=O)c1ccc2c(c1)CCC(=O)N2)Nc1ccc(F)c(Cl)c1 | 0.951
COc1ccc(-c2c(-c3ccc(OC)cc3O)n[nH]c2C)cc1 | 0.662
O=C(Nc1cccc(O)c1)c1cc2n(n1)C(C(F)(F)F)CC(c1cccs1)N2 (stereo unspecified) | 1.15
COc1ccc(OC)c(-c2nc(-c3ccccc3)c(-c3ccccc3)[nH]2)c1 | 0.411*
CCCCc1nc2ccccc2n1C(=O)c1ccccc1C(=O)O | 1.54

Screening data from PubChem BioAssay.
